Data: PubChem BioAssay AID1159580 (chemical genetic matrix, 2015)
The campaign covered roughly 5,500 compounds. About 2,000 (36%) were called active. Another 18% or so got no clear call; they are omitted. No stated cut-off is given here; in the data, active means normalized growth mostly below about 0.91 (no sharp cut-off); inconclusive means no clear call, values can overlap the other calls; inactive means mostly above about 0.92. The list shows a part of the results.

Assay: chemical genetic growth profiling, strain panel (AID 1159580);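 further: tested at 20 µM; growth read once vehicle control cultures reached saturation at 30 °C; 1 = growth at the plate median or of vehicle wells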
Details: S. cerevisiae deletion strains, growth OD

Measured: normalized growth

C=CC1C2=CCOC(=O)C2=COC1OC1OC(CO)C(O)C(O)C1O (configuration not stated)
inactive: locus YAL021C, strain ccr4, stronger effect = lower value 1.02 | locus YAL026C, strain drs2, stronger effect = lower value 1.02 | locus YAL030W, strain snc1, stronger effect = lower value 1.02 | locus YBL061C, strain skt5, stronger effect = lower value 1.01 | locus YBR009C, strain hhf1, stronger effect = lower value 1.02 | locus YBR023C, strain chs3, stronger effect = lower value 1.01 | locus YBR171W, strain sec66, stronger effect = lower value 1.02 | locus YBR231C, strain swc5, stronger effect = lower value 1.02 | locus YBR279W, strain paf1, stronger effect = lower value 1.01 | locus YCL011C, strain gbp2, stronger effect = lower value 1.02 | locus YCL016C, strain dcc1, stronger effect = lower value 1.01 | locus YCL061C, strain MRC1, stronger effect = lower value 1.02 | locus YCL069W, strain vba3, stronger effect = lower value 1.02 | locus YCR088W, strain abp1, stronger effect = lower value 1.02 | locus YDL005C, strain med2, stronger effect = lower value 1.01 | locus YDL040C, strain nat1, stronger effect = lower value 1.02 | locus YDR001C, strain nth1, stronger effect = lower value 1.02 | locus YDR069C, strain doa4, stronger effect = lower value 1.02 | locus YDR137W, strain rgp1, stronger effect = lower value 1.08 | locus YDR159W, strain sac3, stronger effect = lower value 1.02 | locus YDR195W, strain ref2 1.01 | locus YDR297W, strain sur2, stronger effect = lower value 1.02 | locus YDR334W, strain swr1, stronger effect = lower value 1.02 | locus YDR335W, strain msn5, stronger effect = lower value 1.02 | locus YDR392W, strain spt3, stronger effect = lower value 1.02 | locus YEL003W, strain gim4, stronger effect = lower value 1.02 | locus YEL037C, strain rad23, stronger effect = lower value 1.02 | locus YEL061C, strain CIN8 (second series), stronger effect = lower value 1.03 | locus YER015W, strain faa2, stronger effect = lower value 1.01 | locus YER016W, strain bim1, stronger effect = lower value 1.02 | locus YER111C, strain swi4, stronger effect = lower value 1.01 | locus YER155C, strain BEM2 (second series), stronger effect = lower value 1.05 | locus YFR010W, strain ubp6, stronger effect = lower value 1.03 | locus YGL167C, strain pmr1, stronger effect = lower value 1.02 | locus YGL173C, strain kem1, stronger effect = lower value 1.02 | locus YGL227W, strain vid30, stronger effect = lower value 1.03 | locus YGL240W, strain doc1, stronger effect = lower value 1.02 | locus YGL253W, strain hxk2, stronger effect = lower value 1.03 | locus YHR013C, strain ard1, stronger effect = lower value 1.04 | locus YHR027C, strain rpn1, stronger effect = lower value 1.02 | locus YHR142W, strain chs7, stronger effect = lower value 1.04 | locus YJL092W, strain hpr5, stronger effect = lower value 1.01 | locus YJL095W, strain BCK1 (second series), stronger effect = lower value 1.02 | locus YJL115W, strain asf1, stronger effect = lower value 1.03 | locus YJL129C, strain trk1, stronger effect = lower value 1.04 | locus YJL154C, strain vps35, stronger effect = lower value 1.01 | locus YJL164C, strain tpk1, stronger effect = lower value 1.02 | locus YJL166W, strain qcr8, stronger effect = lower value 1.02 | locus YJL187C, strain SWE1, stronger effect = lower value 1.02 | locus YKL160W, strain elf1, stronger effect = lower value 1.01 | locus YKR026C, strain gcn3, stronger effect = lower value 1.02 | locus YKR091W, strain srl3, stronger effect = lower value 1.02 | locus YLL001W, strain dnm1, stronger effect = lower value 1.02 | locus YLL026W, stronger effect = lower value 1.01 | locus YLL041C, strain sdh2, stronger effect = lower value 1.02 | locus YLR027C, strain aat2, stronger effect = lower value 1.01 | locus YLR221C, strain rsa3, stronger effect = lower value 1.02 | locus YLR258W, strain gsy2, stronger effect = lower value 1.01 | locus YLR262C, strain YPT6 (second series), stronger effect = lower value 1.03 | locus YLR320W, strain mms22, stronger effect = lower value 1.03 | locus YLR342W, strain FKS1, stronger effect = lower value 1 | locus YLR357W, strain rsc2, stronger effect = lower value 1 | locus YLR370C, strain arc18, stronger effect = lower value 1.03 | locus YLR384C, strain iki3, stronger effect = lower value 1.01 | locus YML120C, strain ndi1, stronger effect = lower value 1.02 | locus YMR058W, strain fet3, stronger effect = lower value 1.02 | locus YMR125W, strain sto1, stronger effect = lower value 1.03 | locus YMR129W, stronger effect = lower value 1.02 | locus YMR205C, strain PFK2, stronger effect = lower value 1.03 | locus YMR231W, strain pep5, stronger effect = lower value 1.03 | locus YNL071W, strain lat1, stronger effect = lower value 1.02 | locus YNL209W, strain ssb2, stronger effect = lower value 1.01 | locus YNL248C, strain rpa49, stronger effect = lower value 1.05 | locus YNL322C, strain KRE1 (second series), stronger effect = lower value 1.02 | locus YNR049C, strain mso1, stronger effect = lower value 1.01 | locus YOR001W, strain rrp6, stronger effect = lower value 1.01 | locus YOR070C, strain gyp1, stronger effect = lower value 1.02 | locus YOR080W, strain dia2, stronger effect = lower value 1.02 | locus YOR083W, strain WHI5, stronger effect = lower value 1.01 | locus YOR106W, strain vam3, stronger effect = lower value 1.02 | locus YOR265W, strain rbl2, stronger effect = lower value 1.01 | locus YOR270C, strain vph1, stronger effect = lower value 1.11 | locus YOR290C, strain snf2, stronger effect = lower value 1.02 | locus YPL051W, strain arl3, stronger effect = lower value 1.01 | locus YPL078C, strain atp4, stronger effect = lower value 1.04 | locus YPL106C, strain sse1, stronger effect = lower value 1.02 | locus YPL240C, strain hsp82, stronger effect = lower value 1
